Test results from PubChem BioAssay (Tox21).
Inconclusive results are not listed. The source made the active and inactive calls. Calls come from the whole dose curve; as a rule, active = well fitted activation curve with a large enough effect in the signal ratio in the repeat runs (not every such curve was filed as active); inconclusive = weak or mixed curves, or effect the other way; inactive = no such curve, though single readings can be large or run the other way; the % refers to the signal ratio.

Each compound was assayed against Glucocorticoid receptor (Homo sapiens) (UniProt P04150) (assay: qHTS assay to identify small molecule agonists of the glucocorticoid receptor (GR) signaling pathway (AID 720691)). Conditions: GR-bla HeLa, beta-lactamase reporter ratio, 18 h; series mostly up to 62.4 µM; activation: at the top concentration.
Sequence of Glucocorticoid receptor (Homo sapiens) (P04150 whole entry, looked up): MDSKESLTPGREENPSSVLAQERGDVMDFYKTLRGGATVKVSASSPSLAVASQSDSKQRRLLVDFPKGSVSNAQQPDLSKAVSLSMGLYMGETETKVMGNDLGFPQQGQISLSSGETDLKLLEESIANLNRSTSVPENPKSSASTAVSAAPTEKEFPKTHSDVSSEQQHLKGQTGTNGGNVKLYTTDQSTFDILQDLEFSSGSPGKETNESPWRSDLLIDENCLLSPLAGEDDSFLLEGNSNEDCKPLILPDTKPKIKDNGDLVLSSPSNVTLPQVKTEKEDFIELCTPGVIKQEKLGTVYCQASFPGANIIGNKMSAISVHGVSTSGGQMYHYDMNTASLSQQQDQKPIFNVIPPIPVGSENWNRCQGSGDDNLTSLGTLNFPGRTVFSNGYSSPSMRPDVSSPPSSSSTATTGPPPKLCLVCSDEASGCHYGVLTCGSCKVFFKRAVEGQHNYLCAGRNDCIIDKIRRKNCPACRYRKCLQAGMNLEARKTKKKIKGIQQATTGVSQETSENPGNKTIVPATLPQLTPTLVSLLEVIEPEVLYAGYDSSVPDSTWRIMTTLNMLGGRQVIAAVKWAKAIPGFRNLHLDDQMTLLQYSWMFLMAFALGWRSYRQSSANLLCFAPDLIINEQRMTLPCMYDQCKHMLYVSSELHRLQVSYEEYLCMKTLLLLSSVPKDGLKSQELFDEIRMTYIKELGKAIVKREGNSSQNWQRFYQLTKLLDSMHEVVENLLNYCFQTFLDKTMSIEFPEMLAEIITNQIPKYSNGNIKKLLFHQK
Excerpt: U.S. Tox21 Program National Center for Advancing Translational Sciences [NCATS] NIH Chemical Genomics Center [NCGC] U.S. Environmental Protection Agency [EPA] National Institutes of Environmental Health Sciences [NIEHS] National Toxicology Program [NTP] U.S. Food and Drug Administration [FDA] Tox21 Assay Overview: The Glucocorticoid receptor (GR) is one of the members of the nuclear receptor family of ligand-dependent transcription factors. GR plays a critical role in carbohydrate, protein and lipid metabolisms and programmed cell death. CellSensor GR-bla HeLa cell line (Invitrogen) contains a beta-lactamase reporter gene under the control of the glucocorticoid response element stably integrated into HeLa cells, a cervical cancer cell line that expresses glucocorticoid receptor. The activation of the reporter gene under culture conditions can be detected by fluorescence intensity. This cell line has been used to screen the Tox21 10K compound library and to identify the compounds that activate the GR signaling.
Tox21 Assay Protocol Summary: The GR-bla HeLa cells were dispensed at 1500 cells/6 ul/well in 1536-well black wall/clear bottom plates using a Multidrop Combi (ThermoFisher Scientific, Waltham, MA) dispenser. After the assay plates were incubated at a 37 C/5% CO2 incubator for 4 hours, 23 nL of compounds dissolved in DMSO, positive controls or DMSO only was transferred to the assay plate by a pintool station (Kalypsys, San Diego, CA). The plates were incubated at 37 C for 18 hours. After 1 uL of LiveBLAzerTM B/G FRET substrate was added using a Flying Reagent Dispenser (Aurora Discovery, San Diego, CA), the plates were incubated at room temperature for 2 hours, and fluorescence intensity was measured by an Envision plate reader (PerkinElmer, Shelton, CT).
% is set by controls: 0 for no effect and ±100 for the full control effect; potency is the fitted concentration of half-maximal effect.

Row | SMILES | activation | Potency
1 | CCCOC(=O)CC | 0.0706% (inactive) | 
2 | CCCCc1nc(Cl)c(CO)n1Cc1ccc(-c2ccccc2-c2nn[nH]n2)cc1 | -4.54% (inactive) | 
3 | C[N+]1(C)CCCC(OC(=O)C(O)(c2ccccc2)c2ccccc2)C1 (stereo not given) |  | 7.23 µM (active)
4 | Nc1ccn([C@@H]2O[C@H](CO)[C@@H](O)C2O)c(=O)n1 (stereo not given in full) |  | inactive
5 | c1coc(CNc2ncnc3nc[nH]c23)c1 | -0.731% (inactive) | 
6 | CC(C)NNC(=O)c1ccncc1 | -0.27% (inactive) | 
7 | CC(C)(C)c1ccc(-c2ccc(C(C)(C)C)cc2)cc1 | 7.27% (inactive) | 
8 | CC(=O)N[C@H]1[C@H]([C@H](O)[C@H](O)CO)OC(C(=O)O)=C[C@@H]1N=C(N)N | -0.188% (inactive) | 
9 | CCOC(=O)C1=NOC(c2ccccc2)(c2ccccc2)C1 | -0.171% (inactive) | 
10 | CN(C)[C@@H]1C(=O)C(C(=O)NCN2CCCC2)=C(O)[C@@]2(O)C(=O)C3=C(O)c4c(O)cccc4[C@@](C)(O)C3C[C@@H]12 (stereo not given in full) |  | inactive
11 | CC(C)(C)C(=O)c1ccccc1 | -1.65% (inactive) | 
12 | O=C(O)c1cn(C2CC2)c2cc(N3CCNCC3)c(F)cc2c1=O | 2.07% [at 29.2 µM] (inactive) | 
13 | CC1=NN(c2cccc(S(=O)(=O)O)c2)C(=O)C1 | 4.3% (inactive) | 
14 | CCCc1nn(C)c2c(=O)[nH]c(-c3cc(S(=O)(=O)N4CCN(C)CC4)ccc3OCC)nc12 | -3.08% (inactive) | 
15 | O=C(O)c1cc(C(=O)O)cc(C(=O)O)c1 | 0.818% [at 79.2 µM] (inactive) | 
16 | C[N+]1(C)[C@@H]2CC(OC(=O)[C@H](CO)c3ccccc3)C[C@H]1[C@@H]1O[C@@H]12 (stereo not given in full) | -0.392% (inactive) | 
17 | CC1(C)[C@@H]2CC[C@@]1(C)[C@H](O)C2 | 1.32% (inactive) | 
18 | NS(=O)(=O)Cc1noc2ccccc12 | 4.93% (inactive) | 
19 | Cc1c(N)c(=O)n(-c2ccccc2)n1C | -0.311% [at 29.2 µM] (inactive) | 
20 | Cc1ccccc1N=C(N)N=C(N)N | 5.16% (inactive) | 

Row | SMILES | activation | Potency
21 | C[C@@H]1CCC[C@H](C)N1 | 0.0323% [at 29.2 µM] (inactive) | 
22 | CCN1C=CN(C)C1C (stereo not given) | 0.562% [at 79.2 µM] (inactive) | 
23 | CC(C)(C#N)Nc1nc(Cl)nc(NC2CC2)n1 | 6.18% (inactive) | 
24 | O=C1CCCCCCCCCCCCCCO1 | 0.733% (inactive) | 
25 | CCCCCCC#CC(=O)OC | -0.455% (inactive) | 
26 | Cc1cc(C)c(N=Nc2c(O)c(S(=O)(=O)O)cc3cc(S(=O)(=O)O)ccc23)cc1C | -1.47% [at 6.9 µM] (inactive) | 
27 | CC1=NS(=O)(=O)c2cc(Cl)ccc2N1 | -2.74% (inactive) | 
28 | O=C(O)CCSCCC(=O)O | 1.47% (inactive) | 
29 | Cc1ccnc(NS(=O)(=O)c2ccc(N)cc2)n1 | -0.284% [at 29.2 µM] (inactive) | 
30 | COc1ccnc(CS(=O)c2nc3cc(OC(F)F)ccc3[nH]2)c1OC (stereo not given) |  | inactive
31 | CC(COc1ccccc1)NN (stereo not given) | -0.0876% (inactive) | 
32 | CCOc1ccccc1OCC | -1.55% (inactive) | 
33 | O=[N+]([O-])c1ccc(/C=N\O)o1 | 0.0369% (inactive) | 
34 | CC1OC1C1CCC2(C)OC2C1 (stereo not given) | -2.88% (inactive) | 
35 | CC(C)C[C@@H](N)C(=O)O | 5.78% (inactive) | 
36 | O=CN(CCO)CCO | 2.91% (inactive) | 
37 | CCCCc1ccc2c(n1)[C@@H](c1ccc(OC)cc1C[C@H](C)C(=O)O)[C@H](C(=O)O)[C@H]2c1ccc2c(c1)OCO2 | -2.1% (inactive) | 
38 | CCOC(=O)COc1cc(-n2ncc(C(F)(F)F)c(C)c2=O)c(F)cc1Cl | -0.476% (inactive) | 
39 | CCCCCCCCCC[N+](C)(C)[O-] | 6.04% (inactive) | 
40 | Clc1cc(Cl)cc(Cl)c1 | 1.78% (inactive) | 
